Holding throughout (test): PBM binding z-score (relative to random genomic background probes); higher = stronger binding; sequences stand for … in GC…GCGATTGACAGCGTAGAATGAAGG
The test system of experiment [1] is RARb homodimer (NR concentration 270 nM). The gist of the method:
(§1)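 Scanned fluorescence from custom Agilent 4×180K protein-binding microarrays was regression-normalized. Binding z-scores use random background probes as reference. Ligand-free nuclear receptor dimers were incubated on the arrays for 1 h and detected with antibodies against each partner (one per run).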

The subject of experiment [2] is RARg:RXRa (NR concentration 270 nM, RXRa partner concentration 90 nM). The gist of the method: as §1
Experiment [3] has as its system RARg homodimer (NR concentration 270 nM). The gist of the method:
as §1

Experiment [4] deals with RXRa DBDmut IVT, anti-RXR (DBD mutation: RXRa K156A/R161A, NR concentration 90 nM). The gist of the method:
as §1

Experiment [5] has as its system RXRa homodimer (NR concentration 180 nM). The gist of the method: as §1
For experiment [6], the system named is THRa:RXRa (NR concentration 90 nM, RXRa partner concentration 90 nM). In outline:
as §1

Experiment [7] deals with THRa homodimer (NR concentration 90 nM). In outline: as §1
Experiment [8] relates to VDR homodimer (NR concentration 270 nM). The gist of the method: as §1

The results in this text go back to the supplement of paper PMC6555819.

Take GCAATTAGTTGAAAGGGCAACCGAATGATTCTCG: the PBM binding z-score in experiment [1] amounted to 2; in experiment [2], 1.14; in experiment [3], 1.24; in experiment [4] it was 0.685; in experiment [5] it was 1.25; in experiment [6], 0.471. Further, the PBM binding z-score in experiment [7] was -0.13; in experiment [8], 0.159.

Regarding GATACAGGGTCAAGGCCAGAGTCCGCGTATTGAT, the PBM binding z-score is 3.62 in experiment [1]; 5.35 in experiment [2]; 4.89 in experiment [3]; 1.91 in experiment [4]; 5.5 in experiment [5]; 3.52 in experiment [6]. In addition, the PBM binding z-score in experiment [7] worked out at 1.37; in experiment [8], 1.73.

As to ACTATTAGTCGAGACGAGGGCAACCGATAGGTTG, the PBM binding z-score came out at 0.973 in experiment [1]; 0.43 in experiment [2]; 0.663 in experiment [3]; 0.357 in experiment [4]; 0.46 in experiment [5]; 0.977 in experiment [6]. The results for the PBM binding z-score in experiment [7] and in experiment [8] were 0.0699 and 0.358, respectively.

On to GTACCAGGGTGAATAGGTCGTTGATGAGTAGGCG, for which the PBM binding z-score in experiment [1] is 1.54; in experiment [2], 2.21; in experiment [3], 0.988; in experiment [4], -0.386; in experiment [5] it was 2; in experiment [6], 1.21. Also, the PBM binding z-score in experiment [7] is 0.463; in experiment [8], 0.626.

As to CCTAGTTGGTCATGGTCACACACGCTATAGGTAC, the PBM binding z-score in experiment [1] is 1.56; in experiment [2] it was 1.06; in experiment [3] it was 1.54; in experiment [4] it was 0.565; in experiment [5] it was 0.699; in experiment [6] it was 0.458. Also, the PBM binding z-score in experiment [7] amounted to 0.619; in experiment [8] it was 0.905.

For the sequence GGAACGAGGGCGTTCGAGTTGATAGCATGGCGAT, the PBM binding z-score in experiment [1] was -0.589; in experiment [2], 0.0515; in experiment [3] it was 0.202; in experiment [4] it was 2.26; in experiment [5] it was -0.0265; in experiment [6], 2.16. Moreover, the values for the PBM binding z-score in experiment [7] and in experiment [8] were -1.11 and 2.02, respectively.

Turning to AGAACGAGGGCGCGCTGAGTTGATAGCAGAGTAG, the PBM binding z-score in experiment [1] is -0.416; in experiment [2], 0.211; in experiment [3], 0.0624; in experiment [4] it was 0.991; in experiment [5], 0.444; in experiment [6], 0.45. Besides, the PBM binding z-score in experiment [7] was -0.623; in experiment [8] it was 0.824.

Consider TTACCAAGGTGAAAAGTCGTTGATGCACGCCTTG, for which the PBM binding z-score in experiment [1] is 0.298; in experiment [2], 0.676; in experiment [3], 0.264; in experiment [4], -0.185; in experiment [5], 1.15; in experiment [6], 1.37. The PBM binding z-score is 0.0466 in experiment [7] and -0.327 in experiment [8].

For ATCTCTAGGTAACCTAGTTCAGTGAATGCCGAAC, the PBM binding z-score in experiment [1] was 1.27; in experiment [2] it was 0.609; in experiment [3] it was 0.668; in experiment [4] it was 0.329; in experiment [5], 0.722; in experiment [6] it was 1.61. In addition, the PBM binding z-score worked out at 0.673 in experiment [7] and 0.972 in experiment [8].

With TCAGACAGGTGAAGGTAACTCCGGTACGCAGTCG, the PBM binding z-score in experiment [1] was 0.814; in experiment [2], 0.458; in experiment [3] it was 0.575; in experiment [4], 1.28; in experiment [5] it was 1.11; in experiment [6], 1.28. The results for the PBM binding z-score in experiment [7] and in experiment [8] were 0.325 and -0.191, respectively.

As for CCTACTAGGCCACGAAAGGTCATTGATTCAGTGA, the PBM binding z-score in experiment [1] came to 4.71; in experiment [2] it was 4.9; in experiment [3] it was 4.91; in experiment [4] it was 1.22; in experiment [5], 5.5; in experiment [6], 3.85. Further, the PBM binding z-score was 1.29 in experiment [7] and 2.66 in experiment [8].

With AATACAGAGTCACTAGGCCAGAGTAGGTACGAAT, the PBM binding z-score was 0.0526 in experiment [1]; 0.21 in experiment [2]; 0.516 in experiment [3]; -0.494 in experiment [4]; 0.28 in experiment [5]; -0.12 in experiment [6]. Moreover, the PBM binding z-score in experiment [7] was -0.685; in experiment [8] it was -0.0774.

Take ACTCGGAGGACAAAGGTCAGAGCAACGCCAGTGA: the PBM binding z-score in experiment [1] stood at 4.24; in experiment [2], 6.11; in experiment [3] it was 5.43; in experiment [4], 1.26; in experiment [5], 5.09; in experiment [6], 3.55. For the same sequence, the values for the PBM binding z-score in experiment [7] and in experiment [8] were 0.599 and 1.14, respectively.

Consider TCATATAGGAAATACAGGTGAAAGTCGGCATCTA, for which the PBM binding z-score worked out at 0.167 in experiment [1]; 0.527 in experiment [2]; 0.553 in experiment [3]; 2.12 in experiment [4]; 1.37 in experiment [5]; 0.441 in experiment [6]. The PBM binding z-score amounted to 0.299 in experiment [7] and 0.241 in experiment [8].

Regarding TCTTGTAGCTCAAGCAGGTTAAGAAAGCCTGAGT, the PBM binding z-score is -0.116 in experiment [1]; -0.427 in experiment [2]; -0.42 in experiment [3]; 0.0335 in experiment [4]; -0.207 in experiment [5]; 0.103 in experiment [6]. The PBM binding z-score is -1.07 in experiment [7] and -0.763 in experiment [8].

ACAGACAGGAGAGTGAAGGTAACTCAGCTGGACG: the PBM binding z-score in experiment [1] was 0.0737; in experiment [2], 0.0775; in experiment [3], 0.235; in experiment [4], -0.483; in experiment [5], 0.0394; in experiment [6], 0.195. Further, the results for the PBM binding z-score in experiment [7] and in experiment [8] were 0.113 and -0.235, respectively.

Regarding GATACAGGGTCCGCTAGAGGCCAGAGTATGGAAA, the PBM binding z-score in experiment [1] is 0.0694; in experiment [2], 0.628; in experiment [3] it was 0.211; in experiment [4] it was -0.114; in experiment [5], -0.246; in experiment [6] it was 0.0317. The values for the PBM binding z-score in experiment [7] and in experiment [8] were -1.09 and -0.148, respectively.

Consider AAGACAGGGTCACTAGGCCAGAGTAGGTACGAAT, for which the PBM binding z-score in experiment [1] was found to be 3.02; in experiment [2], 4.97; in experiment [3], 4.66; in experiment [4] it was 2.26; in experiment [5], 5.58; in experiment [6], 3.1. Further, the results for the PBM binding z-score in experiment [7] and in experiment [8] were 0.755 and 1.87, respectively.
